We go through 40 molecules from PubChem BioAssay (NCI).

Compounds without any hit were thinned out: in the full panel of roughly 79,000, 15% have a hit. Calls of active or inactive are those of the source. No stated cut-off is given here; in the data, active means growth inhibition above about 70%; inactive means the rest.

The nature of one test: NCI Yeast Anticancer Drug Screen. Data for the rad50 strain (AID 155).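 Further: 0% = growth of vehicle-only cultures of the same strain.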 Conditions: S. cerevisiae rad50 strain growth inhibition; at 5.0 µM (retest, dose inferred, filed as 0.5); stronger effect = higher value. Summed up: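 Genetically altered yeast (DNA repair pathway); compound treatment; growth inhibition vs vehicle ctrl.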
Turning to `CCCCCCCCCCS(=O)(=O)Nc1ccc(C(=O)NN)cc1`, the growth inhibition is 60% (inactive).
Same read-out and setting: the result for `ON(C(=Nc1ccc(Cl)cc1)c1ccccc1)c1ccccc1` reads -10% (inactive); that for `Cc1ccc(-c2c(N)[n+]([O-])c3ccccc3[n+]2[O-])cc1`, 34% (inactive).
Same read-out and setting: the result for `NC(=O)C12OC3CC(CC(C3)O1)O2` reads -25% (inactive).
Still for that read-out and setting: the figure for `C=C(C)[P+](C)(c1ccccc1)c1ccccc1` is -12% (inactive).
Consider `CCC(C)SC1SCC2C(=O)N(C)C3(CC3C)C(=O)OCC(NC(=O)c3nc4ccccc4cc3O)C(=O)NC(C)C(=O)N(C)C1C(=O)N(C)C1(CC1C)C(=O)OCC(NC(=O)c1nc3ccccc3cc1O)C(=O)NC(C)C(=O)N2C` (stereo not given), for which the growth inhibition was 98% (active).
On the same count and under the same terms, the figure for `COc1ccc2ccc(=O)oc2c1CC=C(C)C` is 88% (active); for `O=c1ccn(C2OC(COC(c3ccccc3)(c3ccccc3)c3ccccc3)C(O)C2O)c(=O)[nH]1` (stereo not given) it is 34% (inactive).
As for `O=C1C(=O)C(Cc2ccccc2)(c2ccccc2)C(=O)N1c1ccccc1` (stereo not given), the growth inhibition was 0% (inactive).
The same measure, in the same setting: the result for `CCC(O)C(O)(c1ccccc1)c1nc2ccccc2s1` (stereo not given) reads -9% (inactive).
The same measure, in the same setting: the result for `c1ccc(-n2ncc3ccc4cccn4c32)cc1` reads -4% (inactive).
On the same count and under the same terms, the figure for `O=C(c1ccc([N+](=O)[O-])cc1)C(Br)C(Br)c1ccnc2ccccc12` (stereo not given) is 25% (inactive).
Regarding `[Cl][Sn]1([Cl])[CH2]CC[CH2][Sn]([Cl])([Cl])[CH2]CC[CH2][Sn]([Cl])([Cl])[CH2]CC[CH2][Sn]([Cl])([Cl])[CH2]CC[CH2]1`, the growth inhibition is -20% (inactive).
Same read-out and setting: the result for `Nc1ccc(O)c(=O)cc1` reads -1% (inactive); that for `CC(C)c1cc(C(=O)[O-])c(O)c(C(C)C)c1.CC(C)c1cc(C(=O)[O-])c(O)c(C(C)C)c1.CC(C)c1cc(C(=O)[O-])c(O)c(C(C)C)c1.CC(C)c1cc(C(=O)[O-])c(O)c(C(C)C)c1.CC(C)c1cc(C(=O)[O-])c(O)c(C(C)C)c1.CC(C)c1cc(C(=O)[O-])c(O)c(C(C)C)c1.[Cu+2].[Mn+2].[Mn+2]`, 40% (inactive); that for `CC1=C(C(=O)Nc2cccc(C(F)(F)F)c2)C(c2ccccc2F)C(C(=O)Nc2cccc(C(F)(F)F)c2)=C(C)N1`, 46% (inactive).
Still for that read-out and setting: the figure for `O=C(c1ccccc1)C(C(=O)c1ccccc1)c1ccc2ccccc2n1` is 0% (inactive); for `NC(=S)N1N=C2c3ccccc3CC[C@H]2[C@@H]1c1cccs1` it is -52% (inactive).
Same read-out and setting: the figure for `O=CC(O)CN1CCCC1` (stereo not given) is -2% (inactive); for `CCCCCN(CCCCC)CC(C)(C)C(O)c1ccc(OC)c2ccccc12` (stereo not given) it is -2% (inactive); for `CSC(=S)n1nc(-c2cccs2)c(N=Nc2ccccc2)c1C(F)(F)F` it is 5% (inactive).
For `CC(O)C1CCCC[N+]1(C)C` (stereo not given), the growth inhibition is 1% (inactive).
Turning to `CCCCCCCCCCCC(=O)N(CCOC(=O)c1ccco1)CCOC(=O)c1ccco1`, the growth inhibition was 46% (inactive).
On to `CCOC(=O)NC(=S)Nc1ccsc1`, for which the growth inhibition was 0% (inactive).
The same measure, in the same setting: the result for `O=C(O)c1ccc(C(O)(c2ccccc2)c2ccccc2)cc1` reads -9% (inactive); that for `N#CSCCSCc1ccc(Cl)cc1`, 4% (inactive); that for `CN(/N=C\c1ccc(Cl)cc1)C(c1ccc(Cl)cc1)N(C)/N=C/c1ccc(Cl)cc1` (stereo not given), -1% (inactive).
Turning to `CC(C)(C)[Si](C)(C)OCC1OC(n2cc(I)c(N)nc2=O)C(O[Si](C)(C)C(C)(C)C)C1O[Si](C)(C)C(C)(C)C` (stereo not given), the growth inhibition was 48% (inactive).
On the same count and under the same terms, the figure for `O=C1C(=O)c2cc(Br)cc([N+](=O)[O-])c2-c2ccc(Br)cc21` is 68% (inactive); for `C(=NCCc1ccccc1)c1ccccc1B1OB(c2ccccc2C=NCCc2ccccc2)OB(c2ccccc2C=NCCc2ccccc2)O1` it is 94% (active).
On the same count and under the same terms, the figure for `O=[N+]([O-])c1ccc(-c2ccccc2Cl)c([N+](=O)[O-])c1` is 2% (inactive); for `CC12CCC(=O)C=C1CCC1C2CCC2(C)C(c3cnc[nH]3)CCC12` (stereo not given) it is 51% (inactive).
For `COc1cccc(C2CC(C)(O)Oc3cc4c(cc32)OCO4)c1` (stereo not given), the growth inhibition was 4% (inactive).
`N/C(=N\N=C\c1cc(I)cc(I)c1O)NO`: the growth inhibition is 11% (inactive).
Same read-out and setting: the figure for `Cc1ccc2nn(-c3ccc(O)cc3)nc2c1` is 11% (inactive); for `COC(=O)C1=C(NC(=O)Nc2ccc(Cl)cc2)OC(C)(C)C1c1ccc(Cl)cc1` (stereo not given) it is 87% (active).
Same read-out and setting: the result for `CCCC/C=C\CCCCCCCCCC1=C(O)C(=O)C=C(OC)C1=O` reads 65% (inactive); that for `Cc1nn(C(=O)c2ccccc2O)c2c1C(c1ccco1)SC(N)=N2` (stereo not given), -6% (inactive); that for `CC1=C(CO)C(=O)O[C@@H]([C@@H](C)[C@H]2CC[C@H]3[C@@H]4C[C@@H](O)C5=CC=CC(=O)[C@]5(C)[C@H]4CC[C@]23C)C1`, -2% (inactive).
Same read-out and setting: the result for `O=C(CNC(=O)Nc1ccc(NC(=O)NCC(=O)Nc2ccc(C3=NCCN3)cc2)cc1)Nc1ccc(C2=NCCN2)cc1` reads 3% (inactive).

Still in this test, the particulars now being: S. cerevisiae rad50 strain growth inhibition; at 50.0 µM (retest, dose inferred, filed as 5.0); stronger effect = higher value.
Turning to `CCCCCCCCCCS(=O)(=O)Nc1ccc(C(=O)NN)cc1`, the growth inhibition is 83% (active).
`ON(C(=Nc1ccc(Cl)cc1)c1ccccc1)c1ccccc1`: the growth inhibition is 98% (active).
On the same count and under the same terms, the result for `Cc1ccc(-c2c(N)[n+]([O-])c3ccccc3[n+]2[O-])cc1` reads 95% (active); that for `NC(=O)C12OC3CC(CC(C3)O1)O2`, -10% (inactive).
Same read-out and setting: the figure for `C=C(C)[P+](C)(c1ccccc1)c1ccccc1` is 25% (inactive); for `CCC(C)SC1SCC2C(=O)N(C)C3(CC3C)C(=O)OCC(NC(=O)c3nc4ccccc4cc3O)C(=O)NC(C)C(=O)N(C)C1C(=O)N(C)C1(CC1C)C(=O)OCC(NC(=O)c1nc3ccccc3cc1O)C(=O)NC(C)C(=O)N2C` (stereo not given) it is 89% (active).
Same read-out and setting: the figure for `COc1ccc2ccc(=O)oc2c1CC=C(C)C` is 98% (active); for `O=c1ccn(C2OC(COC(c3ccccc3)(c3ccccc3)c3ccccc3)C(O)C2O)c(=O)[nH]1` (stereo not given) it is 98% (active).
Regarding `O=C1C(=O)C(Cc2ccccc2)(c2ccccc2)C(=O)N1c1ccccc1` (stereo not given), the growth inhibition was 42% (inactive).
The same measure, in the same setting: the result for `CCC(O)C(O)(c1ccccc1)c1nc2ccccc2s1` (stereo not given) reads 15% (inactive); that for `c1ccc(-n2ncc3ccc4cccn4c32)cc1`, -2% (inactive).
Take `O=C(c1ccc([N+](=O)[O-])cc1)C(Br)C(Br)c1ccnc2ccccc12` (stereo not given): the growth inhibition was 80% (active).
The same measure, in the same setting: the figure for `[Cl][Sn]1([Cl])[CH2]CC[CH2][Sn]([Cl])([Cl])[CH2]CC[CH2][Sn]([Cl])([Cl])[CH2]CC[CH2][Sn]([Cl])([Cl])[CH2]CC[CH2]1` is 57% (inactive); for `Nc1ccc(O)c(=O)cc1` it is 1% (inactive).
Still for that read-out and setting: the result for `CC(C)c1cc(C(=O)[O-])c(O)c(C(C)C)c1.CC(C)c1cc(C(=O)[O-])c(O)c(C(C)C)c1.CC(C)c1cc(C(=O)[O-])c(O)c(C(C)C)c1.CC(C)c1cc(C(=O)[O-])c(O)c(C(C)C)c1.CC(C)c1cc(C(=O)[O-])c(O)c(C(C)C)c1.CC(C)c1cc(C(=O)[O-])c(O)c(C(C)C)c1.[Cu+2].[Mn+2].[Mn+2]` reads 63% (inactive).
As for `CC1=C(C(=O)Nc2cccc(C(F)(F)F)c2)C(c2ccccc2F)C(C(=O)Nc2cccc(C(F)(F)F)c2)=C(C)N1`, the growth inhibition was 46% (inactive).
Same read-out and setting: the result for `O=C(c1ccccc1)C(C(=O)c1ccccc1)c1ccc2ccccc2n1` reads 1% (inactive); that for `NC(=S)N1N=C2c3ccccc3CC[C@H]2[C@@H]1c1cccs1`, 20% (inactive).
On the same count and under the same terms, the figure for `O=CC(O)CN1CCCC1` (stereo not given) is 11% (inactive).
Still for that read-out and setting: the result for `CCCCCN(CCCCC)CC(C)(C)C(O)c1ccc(OC)c2ccccc12` (stereo not given) reads 42% (inactive); that for `CSC(=S)n1nc(-c2cccs2)c(N=Nc2ccccc2)c1C(F)(F)F`, 97% (active).
For the molecule `CC(O)C1CCCC[N+]1(C)C` (stereo not given), the growth inhibition was -3% (inactive).
In the case of `CCCCCCCCCCCC(=O)N(CCOC(=O)c1ccco1)CCOC(=O)c1ccco1`, the growth inhibition is 96% (active).
For the molecule `CCOC(=O)NC(=S)Nc1ccsc1`, the growth inhibition was -7% (inactive).
On the same count and under the same terms, the result for `O=C(O)c1ccc(C(O)(c2ccccc2)c2ccccc2)cc1` reads 65% (inactive).
Same read-out and setting: the figure for `N#CSCCSCc1ccc(Cl)cc1` is 99% (active); for `CN(/N=C\c1ccc(Cl)cc1)C(c1ccc(Cl)cc1)N(C)/N=C/c1ccc(Cl)cc1` (stereo not given) it is 70% (active).
The same measure, in the same setting: the result for `CC(C)(C)[Si](C)(C)OCC1OC(n2cc(I)c(N)nc2=O)C(O[Si](C)(C)C(C)(C)C)C1O[Si](C)(C)C(C)(C)C` (stereo not given) reads 97% (active); that for `O=C1C(=O)c2cc(Br)cc([N+](=O)[O-])c2-c2ccc(Br)cc21`, 96% (active).
For `C(=NCCc1ccccc1)c1ccccc1B1OB(c2ccccc2C=NCCc2ccccc2)OB(c2ccccc2C=NCCc2ccccc2)O1`, the growth inhibition is 99% (active).
Same read-out and setting: the result for `O=[N+]([O-])c1ccc(-c2ccccc2Cl)c([N+](=O)[O-])c1` reads 95% (active); that for `CC12CCC(=O)C=C1CCC1C2CCC2(C)C(c3cnc[nH]3)CCC12` (stereo not given), 75% (active).
The same measure, in the same setting: the figure for `COc1cccc(C2CC(C)(O)Oc3cc4c(cc32)OCO4)c1` (stereo not given) is 36% (inactive); for `N/C(=N\N=C\c1cc(I)cc(I)c1O)NO` it is 98% (active); for `Cc1ccc2nn(-c3ccc(O)cc3)nc2c1` it is 45% (inactive).
Same read-out and setting: the result for `COC(=O)C1=C(NC(=O)Nc2ccc(Cl)cc2)OC(C)(C)C1c1ccc(Cl)cc1` (stereo not given) reads 88% (active); that for `CCCC/C=C\CCCCCCCCCC1=C(O)C(=O)C=C(OC)C1=O`, 83% (active); that for `Cc1nn(C(=O)c2ccccc2O)c2c1C(c1ccco1)SC(N)=N2` (stereo not given), 65% (inactive).
On to `CC1=C(CO)C(=O)O[C@@H]([C@@H](C)[C@H]2CC[C@H]3[C@@H]4C[C@@H](O)C5=CC=CC(=O)[C@]5(C)[C@H]4CC[C@]23C)C1`, for which the growth inhibition was 41% (inactive).
Still for that read-out and setting: the figure for `O=C(CNC(=O)Nc1ccc(NC(=O)NCC(=O)Nc2ccc(C3=NCCN3)cc2)cc1)Nc1ccc(C2=NCCN2)cc1` is -2% (inactive).
